PubChem BioAssay AID652017 (The Scripps Research Institute Molecular Screening Center, 2013)
The whole screen tested about 370,000 compounds, of which about 3,800 (1%) were called active. The entries come from a sample that favours actives as a whole. A number with no mark means an inactive call. No stated cut-off is given here; in the data, active means activation above about 7.8%; inactive means the rest.

assay: SMARCA2 (BRM) function activators, primary screen, cell-based, luminescence, high throughput (AID 652017); conditions: MG213 cells, MMTV-luciferase reporter, dexamethasone, overnight; at 9.1 µM; hits give high values;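 further: 0% = vehicle wells and 100% = reference activator wells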

SMILES	activation
Cc1nc(N=C(N)N)nc2c(C)cccc12	18.7% (active)
C=CCN1C(=O)[C@H](CC(=O)NCCCN2CCCC2=O)[C@@]2(C(=O)OCC)CCCC=C12	-0.89%
Cc1ccc(S(=O)(=O)N2C[C@@H]3CCCC[C@@H]3[C@@H](C)[C@H]2c2cn(Cc3ccccc3)c3ccc(F)cc23)cc1	-2.92%
CCc1cc2c(=O)c(-c3nc4ccccc4n3C)c(CCCC(=O)O)oc2cc1OC(=O)C(C)(C)C	-2.32%
Cc1cccc(C2C3=C(CCCC3=O)N=C3c4ccccc4C(=O)C32)c1 (stereo unspecified)	1.45%
O=C(NCc1ccncc1)C(=O)NCc1ccco1	-0.15%
CCOC(=O)[C@]12CCCC3=C1N(CCC3)C(=O)[C@@H](CC(=O)NCc1cccs1)C2	-4.78%
N/C(=N\OC(=O)CCC1CCCCC1)c1ccccn1	3.7%
CC1CCCCC1NC(=O)CN1CCC(O)(c2ccc3c(c2)OCO3)CC1 (stereo unspecified)	8.42% (active)
COc1ccc(CSc2nnc(SCC(=O)Nc3ccccc3C(F)(F)F)s2)cc1	-1.77%
O=C(Nc1ccccn1)C1CCN(S(=O)(=O)c2ccc3c(c2)OCCO3)CC1	-2.23%
O=C1Nc2ccccc2-n2nnnc2C1N1CCN(c2cccc(C(F)(F)F)n2)CC1 (stereo unspecified)	3.09%
COC(=O)[C@]12C[C@H](CC(=O)NCCc3ccccc3OC)C(=O)N(Cc3ccco3)C1=C[C@H](C(C)C)O[C@@H]2C1CC1	-4.32%
C=CC(=O)OCCOCCOCCOCCOC(=O)C=C	13.1% (active)
CN(C)S(=O)(=O)c1cccc(C(=O)N/N=C\c2ccco2)c1	-2.36%
CCC(C)(C)c1ccc(Oc2ccc(NC(=O)COC(=O)C3=COCCO3)cc2)cc1	-10.1%
COc1ccc(-c2cc(-c3nnc(SCc4ccc([N+](=O)[O-])cc4)n3N)[nH]n2)cc1	-5.07%
CCOC(=O)[C@]12CCCCC/C=C\1N(Cc1ccc(OC)cc1)C(=O)[C@H]2CC(=O)NCCCN1CCCC1=O	-2.38%
N#C/C=C1\Sc2ccccc2C(=O)N1CC(=O)N1CCN(S(=O)(=O)c2ccccc2)CC1	6.51%
Nn1c(SCC(=O)Nc2ccc(S(N)(=O)=O)cc2)nnc1-c1n[nH]c2c1CCC2	0.23%
O=C(CSc1nc2sc3c(c2c(=O)n1-c1ccccc1)CCCC3)NN=Cc1ccc(OCc2ccccc2)cc1	-2.96%
CSc1ccc(CNCCN2CCOCC2)cc1	-0.08%
Cc1ccc(-c2nc(CSCC(=O)NC3CCN(Cc4ccccc4)CC3)c(C)o2)cc1	-3.96%

SMILES	activation
COc1ccc(CCNC(=O)CN(c2ccccc2)S(C)(=O)=O)cc1	-1.26%
CCCCn1nnnc1C(c1cc2ccccc2o1)N(C)Cc1ccc(Cl)c(Cl)c1 (stereo unspecified)	8.8% (active)
Cc1noc(C)c1/C=N/Nc1ccc2ccccc2n1	9.44% (active)
COC(=O)Cc1ccc(OC(=O)C2CCN(S(=O)(=O)c3ccc(OC)c(OC)c3)CC2)cc1	-1.69%
COC(=O)C1CN(CC(C)C)CCS(=O)(=O)N1Cc1ccc(F)cc1 (stereo unspecified)	1.2%
FC(F)(F)c1cccc(-c2cc3ccccc3nc2N2CCCC2)c1	0.37%
CCOC(=O)[C@@]12CCC3=C1N(CCC3)C(=O)[C@H](CC(=O)N1CCN(C(=O)c3ccco3)CC1)C2	-0.99%
CN1C(=O)C2(OCCCO2)c2cc(Cl)ccc21	-0.14%
CC(C)(C)NC(=O)C(CCc1ccccc1)n1c(=O)c(-c2ccccc2)nc2ccccc21 (stereo unspecified)	17.1% (active)
CN(C(=O)c1cccc(NC(=O)Cc2cccc([N+](=O)[O-])c2)c1)C1CCCCC1	-2.39%
COc1ccc(N(CC(=O)NC(C)(C)C)C(=O)c2ccco2)cc1	-1.03%
CC(=O)Nc1ccc(OC[C@@H](O)CN2CCC(C(O)(c3ccccc3)c3ccccc3)CC2)cc1	-1.46%
O=C(c1ccncc1)N1CC[C@H]2[C@H](CCCN2Cc2ccc(F)cc2)C1	0.1%
COc1ccc(-c2cc(NC=O)c3ncc(-c4cccc(C(=O)N(C)C)c4)n3c2)c(OC)c1	-4.41%
CN(C)C(CNC(=O)c1ccc(OCc2cn3ccccc3n2)cc1)c1ccco1 (stereo unspecified)	11.2% (active)
CN(C)CCNC(=O)c1cccc(-c2cnc3c(NC=O)cc(-c4cccc(C(F)(F)F)c4)cn23)c1	21.3% (active)
Cc1c(C(=O)NCCCc2ccccc2)cccc1[N+](=O)[O-]	8.08% (active)
C=CCN1C(=O)[C@@H](CC(=O)NCC2CCCCC2)[C@]2(C(=O)OC)CCCCC=C12	-0.86%
Cc1ncn2cc(-c3ccc(Cl)cc3Cl)[nH]c(=O)c12	5.25%
Fc1ccc(/C=N/Nc2nc(-c3cccnc3)nc3ccccc23)cc1	11.3% (active)
CN1CCC[C@@H]1CCO[C@](C)(c1ccccc1)c1ccc(Cl)cc1	-5.64%
C[C@@H]1CN([C@H](C)CO)C(=O)CCCn2cc(nn2)CO[C@H]1CN(C)S(=O)(=O)c1ccc(Oc2ccccc2)nc1	-2.13%
COC(=O)[C@H](C(C)C)N(CCc1cn(Cc2ccccc2)nn1)S(=O)(=O)c1ccc(F)cc1Br	-6.28%

SMILES	activation
COc1ccc(OCc2cc(C(=O)N3CCCC3)no2)c2ccccc12	5.22%
COc1ccc(/C=C/C(=O)Nc2ccc(C34CC5CC(CC(O)(C5)C3)C4)cc2)cc1OC	9.95% (active)
COc1ccc(N2CCN(CCNS(=O)(=O)c3ccc(Cl)s3)CC2)cc1	0.84%
CCC(C)[C@@H](C(=O)OC)N(CCc1cn(Cc2ccccc2)nn1)S(=O)(=O)c1ccccc1Br (stereo partly specified)	-5.37%
O=S1(=O)c2c(cccc2N2CC[C@H](O)C2)O[C@@H]2CCN1C2	-1.6%
CC(NC(=S)Nc1ccc(OC(F)F)cc1)c1ccc(F)cc1 (stereo unspecified)	-2.75%
CN(C)c1ccc(NC(=O)NC2CCCCN(Cc3ccc(Cl)cc3)C2=O)cc1 (stereo unspecified)	-1.53%
CSCCC(C(=O)NC(C)(C)C)n1c(-c2ccccc2)nc2ccccc21 (stereo unspecified)	-3.19%
Cc1ccc(S(=O)(=O)NC2CCCCCC2)cc1C(N)=O	-2.18%
CCC(=O)Nc1ccc2nn(-c3ccc(F)cc3)nc2c1	9.02% (active)
COc1cccc(NC(=O)CSc2nnc(-c3cccnc3)o2)c1	-0.51%
O=C(NCc1ccccc1Cl)C1CCCO1 (stereo unspecified)	-4.52%
COc1cccc(C(=O)Nc2nnc(S(=O)(=O)N3CCOCC3)s2)c1	-2.26%
O=C(CSc1nc2ccccc2s1)N=Nc1c(O)[nH]c2ccccc12	-2.44%
COC(=O)c1ccc(/C=C/c2c(-c3ccc(OC)cc3)sc3ccccc23)cc1	3.05%
Cc1cc(-c2n[nH]c(=S)n2/N=C/C(Br)=C/c2ccccc2)n[nH]1	12.8% (active)
CCCC[C@H]1C2CC(OC(=O)NCc3ccccc3)C(C2)[C@H]2CCCCN21 (stereo partly specified)	-0.93%
O=C(c1cccs1)C1C(c2ccc(Br)cc2)NC(=S)NC1(O)C(F)(F)F (stereo unspecified)	9.18% (active)
N#Cc1ccc(OC[C@@H](O)CN2CCC(C(O)(c3ccccc3)c3ccccc3)CC2)c(F)c1	1.41%
O=C(c1ccccc1)c1ccc(-c2ccccc2C(=O)NC2CCCCN(Cc3ccc(Cl)cc3)C2=O)cc1 (stereo unspecified)	-0.95%
COC(=O)C1CN(Cc2cn(Cc3ccc(F)cc3)nn2)CCS(=O)(=O)N1Cc1ccc(Cl)cc1 (stereo unspecified)	-3.03%
CCc1nn(-c2cc(Oc3cccc4ccccc34)nc(-c3ccccc3)n2)c(N)c1C#N	0.3%
Cc1ccccc1OCCC(=O)Nc1c(C)n(C)n(-c2ccccc2)c1=O	-3.07%

SMILES	activation
NC(=O)c1oc2ccccc2c1NC(=O)CS(=O)(=O)c1ccccc1	-2.91%
COc1ccc(Cl)cc1NC(=O)CN(C)CC(=O)Nc1ccc2c(c1)OCO2	-3.2%
COc1ccccc1OCC(=O)O/N=C(\N)c1ccccn1	8.43% (active)
Brc1ccc2nc(-c3ccccc3)c(Cc3ccccc3)n2c1	3.02%
CCC(=O)NC(=Nc1nc2ccccc2s1)NC(=O)CC	7.9% (active)
COc1ccc(-c2csc(Cc3nc(O)cs3)n2)cc1	16.8% (active)
COCCOC1CCN(C(=O)c2ccc(OC)c(OC3CCN(C(C)C)CC3)c2)CC1	-1.95%
COc1ccc(C2CC=C(C(=O)O)C(c3ccccc3F)N2S(=O)(=O)c2ccc(C)cc2)cc1OC (stereo unspecified)	0.02%
Cc1cc(C)nc(Nc2n[nH]c(-c3ccccc3N)n2)n1	8.89% (active)
O=C(CCS(=O)(=O)c1ccccc1)Nc1ccc(Cl)c(Cl)c1	1.57%
Cc1cc(NC(=O)[C@H](C)NC(=O)c2ccco2)ccc1Br	-1.37%
O=C(CN1CCC(NC(=O)NCc2ccccc2)CC1)Nc1ccc2c(c1)OCCO2	0.31%
COC(=O)c1cccc(Cn2ccc3ccc(-c4ccc5ccn(C(=O)C6CCCCC6)c5c4)cc32)c1	-0.58%
COC(=O)[C@]12C[C@H](CC(=O)NCc3cccc4ccccc34)C(=O)N(CCc3ccc(OC)c(OC)c3)C1=C[C@H](C1CCCC1)O[C@@H]2C	-1.03%
Cc1ccccc1CN1CCCCC(NC(=O)Nc2ccccc2F)C1=O (stereo unspecified)	-2.59%
CC1CCN(c2ccc(-c3ccc(NC(=O)c4ccco4)cc3)nn2)CC1	3.83%
Cc1c(C=O)n(C)n(-c2ccccc2)c1=O	1.03%
COc1ccc(COCC(O)CN2CCC(C(N)=O)CC2)cc1 (stereo unspecified)	-2.59%
CCOC(=O)c1nnn2c1nc(N1CCN(c3ccccc3)CC1)c1ccccc12	-2.86%
COc1ccc(CC2c3cc(OC)c(OC)cc3CC[N+]2(C)CCC(=O)OCCCCCOC(=O)CC[N+]2(C)CCc3cc(OC)c(OC)cc3C2Cc2ccc(OC)c(OC)c2)cc1OC (stereo unspecified)	11.4% (active)
O=C(NCc1ccc(Cl)cc1)C1CCCN(c2nc3ccccc3o2)C1 (stereo unspecified)	-7.39%
Cn1c(SCC(=O)c2ccccc2)ncc(C(=O)Nc2ccc(F)cc2)c1=O	-2.22%
